Test results published in PMC4336329 (PLoS ONE, 2015).
About 14,000 (4.5%) of roughly 310,000 compounds showed an effect of 50% or more. Effects have a minus sign here. Many of the other results were omitted from the sample, so strong results are more common in it than they were.

biological target: human ether-à-go-go-related gene (hERG) potassium channel (human, UniProt Q12809); experiment: primary screen, population patch clamp on CHO cells stably expressing hERG; higher = less effect of the substance
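Also: peak tail current of the secondary pulse compared with the same well before compound.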

human ether-à-go-go-related gene (hERG) potassium channel, sequence (Q12809 whole entry, looked up): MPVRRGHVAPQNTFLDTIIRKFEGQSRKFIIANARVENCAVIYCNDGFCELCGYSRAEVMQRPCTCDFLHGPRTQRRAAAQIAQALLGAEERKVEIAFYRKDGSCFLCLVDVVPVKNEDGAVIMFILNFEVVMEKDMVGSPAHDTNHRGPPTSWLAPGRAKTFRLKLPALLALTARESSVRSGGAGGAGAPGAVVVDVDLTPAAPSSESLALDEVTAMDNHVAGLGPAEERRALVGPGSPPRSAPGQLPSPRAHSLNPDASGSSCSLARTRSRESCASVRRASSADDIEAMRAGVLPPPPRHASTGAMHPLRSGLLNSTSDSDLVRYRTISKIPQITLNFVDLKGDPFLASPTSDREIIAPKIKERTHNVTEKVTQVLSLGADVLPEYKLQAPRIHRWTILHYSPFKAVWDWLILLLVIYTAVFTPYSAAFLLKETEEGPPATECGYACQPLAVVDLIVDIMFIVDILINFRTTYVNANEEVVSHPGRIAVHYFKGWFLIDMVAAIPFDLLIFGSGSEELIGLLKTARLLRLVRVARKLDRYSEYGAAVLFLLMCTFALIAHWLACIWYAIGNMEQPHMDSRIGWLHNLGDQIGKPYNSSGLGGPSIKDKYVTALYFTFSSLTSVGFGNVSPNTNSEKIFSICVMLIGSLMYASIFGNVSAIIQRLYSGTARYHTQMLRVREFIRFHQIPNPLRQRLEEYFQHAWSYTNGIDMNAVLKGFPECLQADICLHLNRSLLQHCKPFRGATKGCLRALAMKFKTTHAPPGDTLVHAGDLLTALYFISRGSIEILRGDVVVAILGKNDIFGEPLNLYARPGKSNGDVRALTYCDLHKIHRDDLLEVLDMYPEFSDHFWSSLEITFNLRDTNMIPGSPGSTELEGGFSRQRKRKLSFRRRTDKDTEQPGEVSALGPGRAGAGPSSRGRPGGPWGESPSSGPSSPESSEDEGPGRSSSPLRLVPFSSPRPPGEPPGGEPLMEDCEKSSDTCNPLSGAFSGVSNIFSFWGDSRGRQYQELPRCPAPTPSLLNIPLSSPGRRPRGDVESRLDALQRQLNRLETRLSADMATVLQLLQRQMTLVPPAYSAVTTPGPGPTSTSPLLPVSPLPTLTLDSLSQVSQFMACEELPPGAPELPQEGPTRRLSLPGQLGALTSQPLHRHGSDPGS

SMILES	hERG current change (%, negative = inhibition) at 10uM [%]
COc1cc(C(O)P(=O)(OCCC(C)C)c2ccc(N(C)C)cc2)cc(OC)c1OC (stereo not drawn)	10.9
Cc1ccc(S(=O)(=O)N2CCOC23CCN(C(=O)c2ccc(Cl)cc2Cl)CC3)cc1	-48.1
CCOc1ccc(NC(=O)CN2CCC(n3cnc4cc(F)ccc43)CC2)cc1	-74.3
Cc1ccccc1OCC(=O)Nc1ccc2c(c1)OCO2	-7.9
COc1cc(NC(=O)Cc2ccccc2)cc(OC)c1	-4.79
COc1ccc(C(=O)NC2CCCCCC2)cc1S(=O)(=O)N1CCCc2ccccc21	11.3
O=C(NNc1ccccn1)c1ccccc1CC[N+](=O)[O-]	13.3
CCN(CC)CCNC(=O)c1ccc(NC(=O)c2cc(-c3ccco3)nc3ccccc23)cc1	-30.2
COc1cc(/C=N/NC(=S)NCCc2ccccc2)cc(OC)c1OC	8.26
COc1ccc2c(CC(=O)NC(Cc3ccc(Cl)cc3)C(=O)O)cc(=O)oc2c1C (stereo not drawn)	3.13
COc1ccc(-c2nnc(SCC(=O)N(C)C3CCS(=O)(=O)C3)n2N)cc1OC (stereo not drawn)	19.8
CCc1nnc(NC(=O)CSc2ncc(-c3ccccc3)n2CC)s1	-17.9
O=C(COc1ccccc1)N1CCN(C(=O)c2ccc([N+](=O)[O-])cc2)CC1	-62.4
COc1ccc(OC)c(S(=O)(=O)n2ccnc2C)c1	0.0552
Cc1cc(C)n(CCN(C)C(=O)CCc2nnc(CCC3CCCCC3)o2)n1	-4.29
c1ccc(CN2CCN(c3nc(-c4ccccc4)nc4ccccc34)CC2)cc1	8.72
COc1ccc(F)c(CN2CCN(CCc3ccccc3)C(CCO)C2)c1 (stereo not drawn)	-55.9
CCOC(=O)c1nc2ccccc2c(C)c1C.Cl	-5.73
CC(C)C(=O)Nc1cccc(NC(=O)c2cccc([N+](=O)[O-])c2)c1	-30.9
O=C(c1ccc2c(c1)OCO2)N1CCC2(CC1)OCCO2	-10.6
O=C(N/N=C\c1cc([N+](=O)[O-])ccc1N1CCCC1)c1ccccn1	-3.3
COc1cc(/C=C(\C#N)c2nc3c(s2)CC(C)CC3)ccc1O (stereo not drawn)	10.1
CCN(CC)CCCNC(=O)c1cc(-c2cccc(Cl)c2)on1	-60.7

SMILES	hERG current change (%, negative = inhibition) at 10uM [%]
COc1ccc(NC(=O)CN(C)C(=O)c2ccc3[nH]c4c(c3c2)CC(C)CC4)cc1 (stereo not drawn)	7.28
CCOC(=O)C(C)Sc1nc(C2CC2)cc(C(F)(F)F)c1C#N (stereo not drawn)	5.04
O=C(Nc1cc2ccccc2oc1=O)c1ccccc1	22.7
Cc1ccc(CSCCNC(=O)c2ccccc2)cc1	-13.6
O=C(COC(=O)c1ccc(S(=O)(=O)N2CCCC2)cc1)NCc1ccco1	-10.1
Cc1ccc(S(=O)(=O)NCCC(=O)OCC(=O)N(C)c2ccccc2)cc1	4.35
c1ccc2c(c1)[nH]c1c(N3CCSCC3)ncnc12	-4.82
O=C(N/C(=C/c1cccc([N+](=O)[O-])c1)C(=O)N1CCCCC1)c1ccco1	-2.24
CN1CCN(S(=O)(=O)c2ccc3c(c2)OCCO3)CC1	12.1
CCc1ccc(NC(=S)NC2CCN(Cc3ccccc3)CC2)cc1	-36.9
COc1ccc(CCN=C(N)C(C)c2ccccc2)cc1OC.Cl (stereo not drawn)	11.4
CC(=O)N1CCN(c2ccc(NC(=O)c3ccccc3C)cc2)CC1	-0.597
Cn1c(=O)c(=O)n(C)c2cc(N3CCOCC3)c(NS(=O)(=O)c3ccc(Br)cc3)cc21	-27
COc1ccc(C)cc1S(=O)(=O)N(C)CC(=O)N1CCCC1	13.2
CCC(=O)OCCn1c(Br)nc2c1c(=O)[nH]c(=O)n2C	-0.796
CCOC(=O)N1CCN(c2nnc(-c3ccc(C)cc3)c3ccccc23)CC1	-70.1
COc1ccccc1NC(=O)CN1CCN(CC(=O)Nc2ccc(C)c(F)c2)CC1	-70
Cc1ccc(C)c(N2CCN(C(=O)C3CCCN(S(=O)(=O)c4c(C)noc4C)C3)CC2)c1 (stereo not drawn)	-11.1
COCc1cc(C)nc(N/N=C/c2ccc(Cl)c(Cl)c2)c1C#N	12.4
COc1ccc(CC(C)N2CCN(Cc3ccccc3)CC2)cc1OC (stereo not drawn)	-33.1
Br.CC(C)(C)c1ccc(OCC(=O)NN2Cc3ccccc3C2=N)cc1	-65.5
COc1ccc(C(=O)COC(=O)/C=C/c2ccccc2)cc1	6.99
COc1ccccc1NC(=O)COc1ccc(/C=N/NS(=O)(=O)c2ccc(C)cc2)cc1	20.1

SMILES	hERG current change (%, negative = inhibition) at 10uM [%]
Fc1cccc(F)c1CN1CCN(c2ncccn2)CC1	15.5
O=C(CCN1c2ccccc2Sc2ccccc21)OCC(=O)N1CCN(C(=O)c2ccco2)CC1	-66
Cc1ccc(C)c2[nH]c(=O)c(CN(CCCN(C)C)C(=O)NCc3ccccc3)cc12	-52.2
COc1ccc(C)cc1S(=O)(=O)N(CC(=O)N1CCCC1)c1ccc(C)cc1	-53
O=C(NC(Nc1nc2ccc([N+](=O)[O-])cc2s1)(C(F)(F)F)C(F)(F)F)c1ccccc1	-6.48
COc1ccc(CN2CCN(Cc3ccc(CO)o3)CC2CCO)cc1C (stereo not drawn)	-8.64
CCOc1ccc(CN(C)C(=O)c2ccc(=O)[nH]c2)cc1	16.6
COc1ccc(CCN(C(=O)c2snc(C(N)=O)c2N)C(C)C(=O)NC2CCCCC2)cc1OC (stereo not drawn)	-13.9
CC(C)C(C(=O)NC1CCCCC1)N(CC1CCCO1)C(=O)CNS(=O)(=O)c1ccc(F)cc1 (stereo not drawn)	-7.17
Cc1cccn2c(=O)c3cc(C(=O)NCC4CCCO4)c(=N)n(CCN4CCOCC4)c3nc12 (stereo not drawn)	-69.4
CCN(CC)S(=O)(=O)c1ccc(N2CCN(c3ccccc3O)CC2)nc1	-52.8
COc1ccc(NC(=O)COC(=O)c2ccccc2SCC(=O)N2CCCC2)cc1	-53.9
COc1cc(CCC(=O)N2CCN(c3ccccc3)CC2)cc(OC)c1OC	-58.5
Cc1ccccc1N1C(=O)C2ON(c3ccccc3)C(c3ccco3)C2C1=O (stereo not drawn)	16.8
CC(C)CNC(=O)CN(c1ccccc1)S(=O)(=O)c1ccccc1[N+](=O)[O-]	2.38
Cc1ccc(-c2nc(CS(=O)CC(=O)NC3CCCC3)c(C)o2)cc1 (stereo not drawn)	-13.3
COc1cc(O)c(C(CCN2CCCC(C)C2)c2cc(OC)c(OC)c(OC)c2)c(OC)c1 (stereo not drawn)	5.07
Cc1ccc2c(c1)C(c1ccc(F)cc1)N(C(=O)c1ccccc1Br)CC(=O)N2 (stereo not drawn)	-16.1
Cn1ncc(Cl)c1C(=O)NCc1ccc(Cl)cc1	-13.3
C=CCN1CCN(C(=O)CCCc2ccccc2)CC1	26.1
Cc1cc(CN2CCCC(CNC(=O)c3ccc(F)cc3)C2)cc(C)c1O (stereo not drawn)	-24.1
Cc1cccnc1NC(=O)c1ccc(Cl)c(S(=O)(=O)N2CCCCC2)c1	-21.7
O=C(NCCc1ccccc1)C(=O)NCC1CCCN1S(=O)(=O)c1ccccc1 (stereo not drawn)	-41.9

SMILES	hERG current change (%, negative = inhibition) at 10uM [%]
O=C(NCc1ccccc1Cl)c1cc2c(s1)CS(=O)(=O)C2	-4.86
CCC(=O)Nc1ccc(N2CCN(C(=O)c3ccccc3C)CC2)cc1	0.168
CCc1ccc(-c2csc(NC(=O)c3cccnc3)n2)cc1	-3.93
NC(=O)Cn1cc(C(=O)C(=O)N2CCOCC2)c2ccccc21	1.6
CCOc1ccc(CNc2nc3ccccc3n2C)cc1	-31.4
CCN(CC(=O)Nc1ccc(NC(C)=O)cc1)C(=O)CCCSc1nc2ccccc2[nH]1	-0.716
CCOc1ccc(C(CC(=O)O)NS(=O)(=O)c2ccc(C)cc2)cc1OC (stereo not drawn)	10.3
Cc1cccc(-n2c(SCC(N)=O)nnc2-c2ccccn2)c1C	1.28
O=C(Nc1ccc2c(c1)OCO2)[C@@H]1CCCN1S(=O)(=O)c1cccc2cccnc12	-6.18
COc1ccc(NC(=O)CCS(=O)(=O)c2ccc3c(c2)CCCN3C(C)=O)cc1	9.92
CCN1C(=O)CC(N2CCN(c3ccc(OC)cc3)CC2)C1=O (stereo not drawn)	-9.88
CCCCNC(=O)/C(C#N)=c1\s/c(=C\c2ccccc2OC(F)F)c(=O)n1CCCOC	22.6
O=C(CC1OC(=O)c2ccccc21)Nc1cc(S(=O)(=O)N2CCOCC2)ccc1OCC(F)(F)F (stereo not drawn)	-52.2
COc1ccccc1CC(=O)N1CCN(c2ccc([N+](=O)[O-])cc2)CC1	-52
Cc1ccc(OCCCCN2CCCC(C)C2)c([N+](=O)[O-])c1.O=C(O)C(=O)O (stereo not drawn)	-69
CC(C(=O)Nc1ccc(S(=O)(=O)N2CCCC2)cc1)N(C)Cc1ccc(F)cc1 (stereo not drawn)	-9.91
Cc1cc(=O)n(C)c(=O)n1CCCCCCN1CCCC1.O=C(O)C(=O)O	8.96
Cc1ccc(NC(=O)N(CCCN2CCOCC2)Cc2cc3cc4c(cc3[nH]c2=O)OCO4)cc1	-42
CC(C)=CC(=O)O[C@H]1[C@@H]2[C@H](C)C(=O)O[C@@H]2C[C@@H](C)[C@@H]2[C@@H](O)CC(=O)[C@]21C	22.4
O=P(O)(O)CCP(=O)(c1ccccc1)c1ccccc1	9.46
CCCCOCCCNC(=O)Cc1cccs1	1.1
